The results in this text go back to PubChem BioAssay (NCATS).

A number with no mark means an inactive call. Inconclusive results are not listed. Activity calls are given as the source filed them. Unless noted, calls follow the shape of the dose curve; as a rule, active = well fitted curve in the direction sought with a large enough effect; inconclusive = small, poorly fitted or top-dose-only effect, or another doubt; inactive = no such curve, though single readings can be large; an effect the other way counts as inactive or inconclusive.

The nature of experiment [1]: Cellular Toxicity (caspase-3) SHSY5Y (AID 657). The procedure, abridged:
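Cells plated and incubated 5 h at 37 °C, dosed over a concentration range, incubated 16 h, then given Caspase-Glo 3/7 reagent for 1 h at room temperature before luminescence reading. Staurosporine (10 uM) defined full stimulation.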

Experiment [2] in a line: Cellular Toxicity (caspase-3) BJ (AID 658).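 Also: 0% = DMSO basal and 100% = 10 µM staurosporine.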 The procedure, abridged: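 Luminescent aminoluciferin-substrate cleavage reports caspase 3/7 activity in normal human BJ fibroblasts after 16 hr compound exposure at 37 °C. Normalized to DMSO (basal) and 10 uM staurosporine (100%); AC50 from Hill fit of concentration-response.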
Experiment [3] can be described thus: Cellular Toxicity (caspase-3) N2a (AID 665).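 Also: compound exposure lasted 16 h at 37 °C before readout.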 The essentials: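 Mouse N2a neuroblastoma cells (1500/well) were treated with compounds for 16 h at 37 °C, then caspase-3/7 activity was read by Caspase-Glo luminescence after 1 h at room temperature. Data were normalized to DMSO and 10 uM staurosporine; AC50 from Hill fits.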
A short description of experiment [4]: Cellular Toxicity (caspase-3) Renal Proximal Tubule (AID 667).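 Also: cells exposed to compound for 16 hours at 37 °C before detection; 0% = DMSO basal and 100% = 10 µM staurosporine.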 The procedure, abridged:
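In qHTS format, rat primary proximal tubule cells seeded at 1000 per well are exposed to compounds for 16 hours at 37 °C. An increase in Caspase-Glo 3/7 luminescence indicates caspase activation.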

A short description of experiment [5]: MultiTox-Fluor Cytotoxicity Assay - LYMP1-001 - Dead Cells (AID 946). The essentials:
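Cytotoxicity as increased dead-cell protease fluorescence (bis-AAF-R110, 485/520 nm), read 60 min after MultiTox-Fluor reagent. Human lymphoblastoid line exposed 16 h; Hill-fitted AC50, with DMSO as 0% and 15 uM tetraoctylammonium bromide as 100%.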

Experiment [6] can be described thus: Cell Viability - LYMP1-002 - Assay at 16 hr (AID 948).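 Also: 0% = DMSO alone and full effect = 92 µM tetraoctylammonium bromide.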 The essentials: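 Acute cytotoxicity is scored as a concentration-dependent fall in intracellular ATP in a human lymphoblastoid line (LYMP1-002) after 16 hr compound exposure at 37 C, measured by luciferase luminescence.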
Experiment [7] in a line: MultiTox-Fluor Cytotoxicity Assay - LYMP1-003 - Dead Cells (AID 961). Also: nearly all actives have a fitted effect of over 70% in size. The procedure, abridged:
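Dead-cell protease release, detected as bis-AAF-R110 fluorescence at 485/520 nm, was measured in LYMP1-003 cells after 16 h compound treatment at 37 C. AC50 values came from Hill-modeled qHTS curves normalized to DMSO (0%) and 15 uM tetraoctylammonium bromide (100%).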

The nature of experiment [8]: Cell Viability - LYMP1-003 - Assay at 24 hr (AID 963).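 Also: plate controls were DMSO only for no effect and tetraoctylammonium bromide positive control for full effect.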 The procedure, abridged: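 Human lymphoblastoid LYMP1-003 cells (2500/well) were rested 5 hr at 37 C, then exposed to compounds in complete medium for 24 hr at 37 C. Cellular ATP was quantified by CellTiter-Glo luminescence, and AC50 values came from Hill fits of concentration-response data.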
Experiment [9] in a line: Cell Viability - LYMP2-003 (AID 965).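 Also: cells exposed to compounds for 24 h before reading; nearly all actives have a fitted effect of over 50% in size.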 Also: potency is read from the fitted curve at half-maximal effect. The procedure, abridged:
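Acute cytotoxicity is scored as a concentration-dependent drop in intracellular ATP, measured by luciferase luminescence in human lymphoblastoid cells treated for 24 hours at 37 C. AC50 values derive from Hill-equation modelling.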

A short description of experiment [10]: Cell Viability - LYMP2-013 (AID 970). Also: nearly all actives have a fitted effect of over 55% in size. Also: potency is read from the fitted curve at half-maximal effect. The procedure, abridged:
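Human lymphoblastoid cells, 2500/well, were preincubated 5 hr at 37 C, then treated with compounds for 24 hr at 37 C in complete medium. Intracellular ATP was read by CellTiter-Glo luminescence; AC50 from Hill-equation fits of concentration-response data.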

The nature of experiment [11]: Cell Viability - LYMP2-019 (AID 973). Also: nearly all actives have a fitted effect of over 55% in size. Also: potency is read from the fitted curve at half-maximal effect. The procedure, abridged:
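Human lymphoblastoid cells were seeded at 2500 cells/well, preincubated 5 hr at 37 C, then exposed to compounds for 24 hr at 37 C in complete medium. Intracellular ATP was measured by CellTiter-Glo luminescence; AC50 from Hill fits.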

The nature of experiment [12]: Cell Viability - LYMP2-008 (AID 980). Also: nearly all actives have a fitted effect of over 60% in size. Also: potency is read from the fitted curve at half-maximal effect. The procedure, abridged: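 Human lymphoblastoid cells (2500/well) were plated, held 5 hr at 37 C, then exposed to compounds for 24 hr at 37 C in complete medium. Intracellular ATP was read by CellTiter-Glo luminescence; AC50 from Hill-fitted concentration-response.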
Experiment [13] is described as follows: Cell Viability - LYMP2-012 (AID 982).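 Also: cellular ATP by luciferase luminescence where a drop means cytotoxicity; cells exposed to compound for one day before reading; nearly all actives have a fitted effect of over 55% in size.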 Also: potency is read from the fitted curve at half-maximal effect.
Experiment [14] is described as follows: Cell Viability - LYMP2-016 (AID 984). Also: nearly all actives have a fitted effect of over 55% in size. Also: potency is read from the fitted curve at half-maximal effect. The essentials: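 Acute toxicity in a Coriell human lymphoblastoid line is scored as loss of intracellular ATP over 24 h of treatment in complete medium. CellTiter-Glo signal is fitted across concentrations with the Hill equation to give AC50.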
Experiment [15] in a line: Cell Viability - LYMP1-002 - Assay at 24 hr (AID 993). Also: % is scaled to controls: 0 for no effect and ±100 for the full control effect. The essentials: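 Human lymphoblastoid LYMP1-002 cells, 2500/well in complete medium, were treated with compounds for 24 h at 37 C; intracellular ATP was read by CellTiter-Glo luminescence. AC50 values came from Hill-equation fits of qHTS concentration-response data.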
The nature of experiment [16]: Cell Viability - LYMP1-002 - Assay at 40 hr (AID 994).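 Also: 0% = DMSO only and full inhibition = 92 µM tetraoctylammonium bromide; nearly all actives have a fitted effect of over 60% in size.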 The procedure, abridged: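 Human lymphoblastoid cells, 2500/well in complete medium, were preincubated 5 hr at 37 C, then exposed to compounds for 40 hr at 37 C. Intracellular ATP was read by CellTiter-Glo luminescence after 30 min at room temperature; AC50 from Hill-equation fits.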
A short description of experiment [17]: qHTS Assay for Identification of Small Molecule Inducers of Hypoxia Response (AID 2120; active = well fitted curve in the direction sought with a large enough effect in the signal ratio, with a control signal flat, not every such curve was filed as active; the % refers to the signal ratio; also: 0% is about no effect). The essentials:
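HRE-beta-lactamase reporter in CellSensor HRE-bla ME-180 cells, 2500 cells/well in Opti-MEM with 0.5% dialyzed FBS; compounds tested as titration series, 17 h at 37 degrees C. CCF4 substrate 2.5 h at room temperature; AC50 from 460/530 nm ratio.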
In general terms: In qHTS, concentration-response curves come from the screen itself.

For experiment [18], the target named is Peroxisome proliferator-activated receptor alpha (Homo sapiens) (UniProt Q07869). In words: qHTS assay for small molecule agonists of the peroxisome proliferator-activated receptor alpha (PPARalpha) signaling pathway (AID 651778). Also: % of control where 0% means no effect. The following applies: PathHunter PPARalpha complementation, chemiluminescence, 6 h; active compounds read high. The procedure, abridged:
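Cells plated at 2,000/well and held overnight at 37 C, 5% CO2, then compound added by pin tool for 6 hr; after PathHunter detection reagent and 60 min at room temperature, chemiluminescence from enzyme complementation was read.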

Experiment [19] can be described thus: qHTS assay for cell viability of HEK293 cells (AID 743288). Also: % is scaled to controls: 0 for no effect and ±100 for the full control effect; nearly all actives have a fitted effect of over 50% in size. The following applies: ATP luminescence (CellTiter-Glo), 18 h, active compounds read low. The essentials:
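The Tox21 protocol used parental HEK293 cells treated for 18 h at 37 C with compounds delivered by pintool; ATP-coupled luminescence after 30 min at room temperature gave viability.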

Experiment [20] is described as follows: qHTS assay for cell viability of the p53RE-bla HCT-116 cell line (AID 743292). The essentials: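 ATP-based luminescence, 16 h compound exposure at 37 C, p53RE-bla HCT-116 cells at 4,000/well.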

Peroxisome proliferator-activated receptor alpha (Homo sapiens), sequence (Q07869 whole entry, looked up): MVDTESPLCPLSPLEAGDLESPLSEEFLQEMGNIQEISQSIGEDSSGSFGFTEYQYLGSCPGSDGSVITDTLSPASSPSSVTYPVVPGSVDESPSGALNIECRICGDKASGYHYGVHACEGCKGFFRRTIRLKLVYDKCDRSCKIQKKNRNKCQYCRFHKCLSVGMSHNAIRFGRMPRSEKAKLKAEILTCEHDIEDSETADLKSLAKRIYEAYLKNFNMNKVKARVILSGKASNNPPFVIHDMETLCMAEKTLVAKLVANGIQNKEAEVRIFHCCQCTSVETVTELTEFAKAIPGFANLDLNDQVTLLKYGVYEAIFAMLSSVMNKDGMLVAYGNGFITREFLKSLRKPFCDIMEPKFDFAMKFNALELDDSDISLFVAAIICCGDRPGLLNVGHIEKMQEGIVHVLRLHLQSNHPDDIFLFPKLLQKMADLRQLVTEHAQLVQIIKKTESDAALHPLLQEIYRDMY

Regarding `Clc1cc(Cl)c(Cl)c(Cl)c1`, the outcome in experiment [1], in experiment [2], in [3], in experiment [4], in experiment [5] and in [6] was inactive. The compound was called inactive in experiment [8]. The Potency result in [7], in [9], in [10], in experiment [11], in experiment [12] and in [13] was “inactive” throughout. Further, the Potency result in experiment [14], in [15], in [16], in experiment [17] and in experiment [20] was “inactive” throughout. Moreover, the values for the max response in [18] and in experiment [19] were -0.217% and -14.6%, respectively.
`O=[N+]([O-])c1ccccc1O`: the result in experiment [1], in experiment [2], in [3], in [4], in experiment [5] and in [6] was inactive. In addition, in [8], the outcome was inactive. The Potency entry in experiment [7], in experiment [9], in experiment [10], in [11], in experiment [12] and in [13] was “inactive” in each case. Moreover, the Potency result in [14], in experiment [15], in [16], in experiment [17] and in experiment [20] was “inactive” in each case. Moreover, the max response in experiment [18] is -0.691%; in experiment [19] it was 0.38%.
As to `C=CC(=O)OCC(C)C`, the outcome in [1], in [2], in experiment [3], in experiment [4], in [5] and in experiment [6] was inactive. Also, the call in experiment [8] was inactive. Also, the Potency entry in experiment [7], in [9], in experiment [10], in [11], in experiment [12] and in experiment [13] was “inactive” in each case. Also, the Potency result in [14], in [15], in experiment [16], in [17] and in experiment [20] was “inactive” each time. In addition, the max response in experiment [18] is 3.76%; in [19], 2.29%.
Regarding `N#CC(Br)Br`, the compound was classed as inactive in [1], in [2], in experiment [3], in experiment [4], in experiment [5] and in [6]. In [8], the call was inactive. Moreover, the Potency result in experiment [7], in experiment [9], in experiment [14], in experiment [15], in experiment [16] and in experiment [17] was “inactive” throughout. Also, the Potency result in experiment [20] was “inactive”. Further, the max response is -1.13% in experiment [18] and -22.9% in experiment [19].
For the compound `CN(C)c1ccc(N)cc1`, the call in [1], in experiment [2], in experiment [3], in experiment [4] and in [5] was inactive. Also, the Potency is 50.1 µM (active) in [9]; 79.4 µM (active) in [10]; 50.1 µM (active) in experiment [11]; 50.1 µM (active) in [12]; 50.1 µM (active) in experiment [13]; 79.4 µM (active) in experiment [14]. Also, the Potency result in [17] and in [20] was “inactive” throughout. Moreover, the max response in [18] is 11.3%.
On to `CCCCOCC1CO1` (stereo not given), for which the compound was classed as inactive in experiment [1], in experiment [2], in [3], in [4], in experiment [5] and in experiment [6]. Further, the compound was called inactive in experiment [8]. Also, the Potency result in [7], in experiment [9], in experiment [10], in experiment [11], in [12] and in experiment [13] was “inactive” in each case. The Potency entry in experiment [14], in [15], in experiment [16], in experiment [17] and in experiment [20] was “inactive” each time. The max response in [18] is -2.14%; in [19], -19.5%.
As for `c1ccc2c(c1)CCNC2`, the result in [1], in [2], in [3], in experiment [4], in [5] and in experiment [6] was inactive. Moreover, the compound was called inactive in experiment [8]. Moreover, the Potency result in experiment [7], in experiment [9], in experiment [10], in [11], in experiment [12] and in [13] was “inactive” throughout. Moreover, the Potency result in experiment [14], in experiment [15], in experiment [16], in [17] and in experiment [20] was “inactive” throughout. Moreover, the max response in [18] is 5.32%; in experiment [19], 1.81%.
